Experimental data taken from PubChem BioAssay AID504339 (National Center for Advancing Translational Sciences (NCATS), 2011).
About 17,000 (4.4%) of roughly 390,000 compounds were called active. Roughly 8% stayed inconclusive and do not appear here. Shown is part of a subset that was picked to be rich in actives. A number with no mark means an inactive call. Calls come from the whole dose curve; as a rule, active = well fitted inhibition curve with a large enough effect; inconclusive = small, poorly fitted or top-dose-only effect; inactive = no such curve, though single readings can be large or run the other way.

What follows are molecules tested against Lysine-specific demethylase 4A (Homo sapiens) (UniProt O75164) (assay: qHTS Assay for Inhibitors of JMJD2A-Tudor Domain). Details: AlphaScreen JMJD2A-Tudor / H3K4me3 peptide binding; series mostly up to 114 µM; activity change, negative = inhibition: at the top concentration.
% is set by controls: 0 for no effect and ±100 for the full control effect; potency is the fitted concentration of half-maximal effect.
Note: nearly all actives have a fitted effect of over 50% in size.

Sequence of Lysine-specific demethylase 4A (Homo sapiens) (O75164 whole entry, looked up, the tested form may be a part): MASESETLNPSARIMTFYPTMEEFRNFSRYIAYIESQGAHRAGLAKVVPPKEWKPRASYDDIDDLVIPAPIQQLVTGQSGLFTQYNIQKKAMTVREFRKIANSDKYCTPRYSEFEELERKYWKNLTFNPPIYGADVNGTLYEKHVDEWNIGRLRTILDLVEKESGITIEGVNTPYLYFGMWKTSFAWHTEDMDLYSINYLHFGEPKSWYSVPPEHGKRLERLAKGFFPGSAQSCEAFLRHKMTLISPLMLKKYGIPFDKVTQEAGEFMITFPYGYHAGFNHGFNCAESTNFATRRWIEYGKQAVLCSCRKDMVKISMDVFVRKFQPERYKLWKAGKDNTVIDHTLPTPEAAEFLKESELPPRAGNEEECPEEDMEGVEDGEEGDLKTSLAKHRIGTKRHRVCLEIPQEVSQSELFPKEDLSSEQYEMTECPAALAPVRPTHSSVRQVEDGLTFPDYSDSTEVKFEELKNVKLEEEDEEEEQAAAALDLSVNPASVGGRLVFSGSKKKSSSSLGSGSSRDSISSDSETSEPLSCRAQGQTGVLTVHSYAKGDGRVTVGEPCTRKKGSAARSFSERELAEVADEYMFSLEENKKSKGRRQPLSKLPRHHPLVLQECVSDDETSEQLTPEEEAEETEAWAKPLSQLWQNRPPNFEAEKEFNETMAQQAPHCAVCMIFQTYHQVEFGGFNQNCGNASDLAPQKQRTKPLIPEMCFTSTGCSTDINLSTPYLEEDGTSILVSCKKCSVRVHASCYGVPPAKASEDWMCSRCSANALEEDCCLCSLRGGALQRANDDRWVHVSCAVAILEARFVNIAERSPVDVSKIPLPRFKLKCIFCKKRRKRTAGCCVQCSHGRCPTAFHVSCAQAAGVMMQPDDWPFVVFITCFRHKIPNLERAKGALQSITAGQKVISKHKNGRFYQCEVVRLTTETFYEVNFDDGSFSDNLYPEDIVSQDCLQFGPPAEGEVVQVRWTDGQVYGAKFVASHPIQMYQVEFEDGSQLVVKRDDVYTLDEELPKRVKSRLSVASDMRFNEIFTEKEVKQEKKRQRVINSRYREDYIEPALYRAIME

Point of comparison: CCc1cccc(NC(=O)Cn2nc(CC)n3c(cc4cc(C)ccc43)c2=O)c1, “activity change, negative = inhibition” value 0%. Against it:
- Cn1c(=O)sc2cc(NS(=O)(=O)c3ccc(C(C)(C)C)cc3)ccc21 — lower, -10.9%
- CCOC(=O)c1ccc(NC(=O)c2c(NCc3cccc(OC)c3)sc3c2CCC3)cc1 — lower, -12.2%
- CCOC(=O)C1CCCN(S(=O)(=O)c2cc(-c3cc(C)no3)ccc2OC)C1 (stereo not drawn) — lower, -10.9%
- CSCc1ccc(C(=O)Nc2cc(C)cc(C)c2)cc1 — lower, -8.45%
- Cc1ccccc1C(=O)Nc1ccccc1NC(=O)c1ccccc1C — lower, -16.9%
- Cc1cc2c(cc1S(=O)(=O)CCC(=O)Nc1ccc(OC(F)(F)F)cc1)OCC(=O)N2 — lower, -12.2%
- CCCCc1nn2c(=O)cc(COC(=O)c3ccc(NC(=O)c4ccccc4C)cc3)nc2s1 — lower, -21.9%
- CCC(=O)Nc1cccc(-c2nc3cc(C)ccc3o2)c1 — higher, 2.56%
- Cc1ccc(-n2nnnc2CNC(=O)c2ccccc2C)cc1C — lower, -3.85%
- CCCNC(=O)c1ccc(Cn2c(SCC(N)=O)nc3ccccc3c2=O)cc1 — lower, -18.5%
- COc1ccc2cc(C3=CC(=O)C[C@H](c4ccc5c(c4)OCO5)C3)ccc2c1 — lower, -26.8%
- COc1ccc([C@H]2CC(=O)C=C(c3ccc(C)cc3)C2)cc1 — higher, 4.23%
- Cc1ccc(C)c(N2CCN(C(=O)CCc3c(C)nc4c(c3C)c(=O)n(C)c(=O)n4C)CC2)c1 — lower, -7.41%
- O=C(CCC1N=C2c3ccccc3N=C(SCc3ccccc3F)N2C1=O)NCCc1ccccc1 (stereo not drawn) — lower, -18%
- COc1ccc(C(=O)CSc2c(C(C)C)cnc3c2c(=O)n(C)c(=O)n3C)cc1 — lower, -18.2%
- CCOC(=O)c1cccc(NS(=O)(=O)c2cc(-c3cnc(C)o3)ccc2OC)c1 — lower, -33.4%
- Cc1cccc(NC(=O)Cn2c(=O)n(CCC(C)C)c(=O)c3cccnc32)c1 — lower, -9.45%
- O=C(NCCCc1ccccc1)c1ccc2c(c1)sc1nc(-c3ccc(F)cc3)cn12 — lower, -15.5%
- CC1=C(C(=O)OCC2CCCCC2)C(c2c(F)cccc2Cl)CC(=O)N1 (stereo not drawn) — higher, 3.42%
- O=S(=O)(c1ccccc1)c1nc(-c2ccccc2)oc1NCCCN1CCOCC1 — lower, -22.2%

With CC(=O)Nc1ccccc1NC(=O)c1cc(C)cc(C)c1 the Potency was 11.2 µM (active).
With O=C(CCc1[nH]c2ccccc2c1Sc1ccccc1)N(CCO)CCO the Potency was 79.4 µM (active).
With COc1ccc([C@H]2CC(=O)C=C(c3ccc(CO)cc3)C2)cc1 the Potency was 28.2 µM (active).
In the case of Oc1ccc2ccccc2c1N=Nc1nccs1, the Potency is reported as 5.62 µM (active).
With Oc1ccc(N=Nc2nccs2)c(O)c1 the Potency was 35.5 µM (active).
For N#Cc1nc(-c2ccc(OCc3ccccc3)cc2)oc1NCCCN1CCOCC1, the Potency was 35.5 µM (active).

For CC1CC(C)CN(c2oc(-c3ccc(OCc4ccc(Cl)cc4)cc3)nc2C#N)C1 (stereo not drawn), the “activity change, negative = inhibition” value was -19.2% [at 57.1 µM].
